Reference: PubChem BioAssay AID1159580 (chemical genetic matrix, 2015)
Where “and” joins values, the source holds several entries; their conditions need not be identical. Equal entries are not always repeated. The campaign covered roughly 5,500 compounds. About 2,000 (36%) were called active. Inconclusive results (about 18%) are left out. Cut-off read from the data, not from the text of the source: active = normalized growth mostly below about 0.91 (no sharp cut-off); inconclusive = no clear call, values can overlap the other calls; inactive = mostly above about 0.92. Some of the results follow. More than one record can exist for a structure, and the calls need not agree.

Assay: chemical genetic growth profiling, strain panel (AID 1159580);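 note: tested at 20 µM; growth read once vehicle control cultures reached saturation at 30 °C; 1 = growth at the plate median or of vehicle wells; lower values mean less growth of the strain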
Details: growth OD

In the case of `CC[N+](C)(C)c1cccc(O)c1`, the normalized growth (S. cerevisiae deletion strains, locus YNL153C, strain GIM3, stronger effect = lower value) is reported as 0.982 (inactive), the normalized growth (S. cerevisiae deletion strains, locus YNL175C, strain NOP13, stronger effect = lower value) is reported as 0.999 (inactive) and the normalized growth (S. cerevisiae deletion strains, locus YNL183C, strain NPR1, stronger effect = lower value) is reported as 0.95 (inactive). The normalized growth (S. cerevisiae deletion strains, locus YNL197C, strain WHI3, stronger effect = lower value) was 1 (inactive), the normalized growth (S. cerevisiae deletion strains, locus YNL209W, strain ssb2, stronger effect = lower value) was 1.01 (inactive) and the normalized growth (S. cerevisiae deletion strains, locus YNL224C, strain SQS1, stronger effect = lower value) was 1.02 (inactive). For the same compound, the normalized growth (S. cerevisiae deletion strains, locus YNL233W, strain BNI4, stronger effect = lower value) was 0.979 (inactive), the normalized growth (S. cerevisiae deletion strains, locus YNL248C, strain rpa49, stronger effect = lower value) was 1.07 (inactive) and the normalized growth (S. cerevisiae deletion strains, locus YNL250W, strain rad50, stronger effect = lower value) was 0.982 (inactive). The normalized growth (S. cerevisiae deletion strains, locus YNL271C, strain bni1, stronger effect = lower value) was 0.977 (inactive), the normalized growth (S. cerevisiae deletion strains, locus YNL298W, strain CLA4, stronger effect = lower value) was 0.979 (inactive) and the normalized growth (S. cerevisiae deletion strains, locus YNL307C, strain MCK1, stronger effect = lower value) was 0.973 (inactive). The normalized growth (S. cerevisiae deletion strains, locus YNL322C, strain KRE1 (second series), stronger effect = lower value) was 1.02 (inactive), the normalized growth (S. cerevisiae deletion strains, locus YNL322C, strain KRE1, stronger effect = lower value) was 0.993 (inactive) and the normalized growth (S. cerevisiae deletion strains, locus YNR049C, strain mso1, stronger effect = lower value) was 1.01 (inactive). For the same compound, the normalized growth (S. cerevisiae deletion strains, locus YNR052C, strain pop2, stronger effect = lower value) was 0.984 (inactive), the normalized growth (S. cerevisiae deletion strains, locus YOL006C, strain TOP1, stronger effect = lower value) was 0.948 (inactive) and the normalized growth (S. cerevisiae deletion strains, locus YOL012C, strain htz1) was 0.664 (inactive). The normalized growth (S. cerevisiae deletion strains, locus YOL147C, strain pex11, stronger effect = lower value) was 0.982 (inactive), the normalized growth (S. cerevisiae deletion strains, locus YOR001W, strain rrp6, stronger effect = lower value) was 0.951 (inactive) and the normalized growth (S. cerevisiae deletion strains, locus YOR061W, strain CKA2, stronger effect = lower value) was 0.989 (inactive). The normalized growth (S. cerevisiae deletion strains, locus YOR069W, strain VPS5, stronger effect = lower value) was 0.986 (inactive), the normalized growth (S. cerevisiae deletion strains, locus YOR070C, strain gyp1, stronger effect = lower value) was 1 (inactive) and the normalized growth (S. cerevisiae deletion strains, locus YOR080W, strain dia2, stronger effect = lower value) was 1 (inactive). For the same compound, the normalized growth (S. cerevisiae deletion strains, locus YOR083W, strain WHI5 (second series), stronger effect = lower value) was 0.991 (inactive), the normalized growth (S. cerevisiae deletion strains, locus YOR083W, strain WHI5, stronger effect = lower value) was 1.05 (inactive) and the normalized growth (S. cerevisiae deletion strains, locus YOR106W, strain vam3, stronger effect = lower value) was 1.05 (inactive). The normalized growth (S. cerevisiae deletion strains, locus YOR136W, strain idh2, stronger effect = lower value) was 0.986 (inactive), the normalized growth (S. cerevisiae deletion strains, locus YOR144C, strain elg1, stronger effect = lower value) was 0.979 (inactive) and the normalized growth (S. cerevisiae deletion strains, locus YOR184W, strain ser1, stronger effect = lower value) was 0.955 (inactive). For the same compound, the normalized growth (S. cerevisiae deletion strains, locus YOR231W, strain MKK1, stronger effect = lower value) was 0.997 (inactive), the normalized growth (S. cerevisiae deletion strains, locus YOR265W, strain rbl2, stronger effect = lower value) was 1.01 (inactive) and the normalized growth (S. cerevisiae deletion strains, locus YOR270C, strain vph1, stronger effect = lower value) was 1.07 (inactive). The normalized growth (S. cerevisiae deletion strains, locus YOR290C, strain snf2, stronger effect = lower value) was 1.04 (inactive), the normalized growth (S. cerevisiae deletion strains, locus YOR316C, strain cot1, stronger effect = lower value) was 0.975 (inactive) and the normalized growth (S. cerevisiae deletion strains, locus YPL051W, strain arl3, stronger effect = lower value) was 1.04 (inactive). The normalized growth (S. cerevisiae deletion strains, locus YPL055C, strain LGE1, stronger effect = lower value) was 1.01 (inactive) and 1.17 [resistant] (active), the normalized growth (S. cerevisiae deletion strains, locus YPL078C, strain atp4, stronger effect = lower value) was 1.06 (inactive) and the normalized growth (S. cerevisiae deletion strains, locus YPL106C, strain sse1, stronger effect = lower value) was 1.02 (inactive). The normalized growth (S. cerevisiae deletion strains, locus YPL240C, strain hsp82, stronger effect = lower value) was 1.01 (inactive), the normalized growth (S. cerevisiae deletion strains, locus YPL241C, strain CIN2, stronger effect = lower value) was 1 (inactive) and 1.01 (inactive) and the normalized growth (S. cerevisiae deletion strains, locus YPL256C, strain CLN2, stronger effect = lower value) was 0.981 (inactive). For the same compound, the normalized growth (S. cerevisiae deletion strains, locus YPR119W, strain clb2, stronger effect = lower value) was 0.992 (inactive), the normalized growth (S. cerevisiae deletion strains, locus YPR141C, strain kar3, stronger effect = lower value) was 0.96 (inactive) and the normalized growth (S. cerevisiae deletion strains, locus YPR163C, strain tif3, stronger effect = lower value) was 0.97 (inactive). For the same compound, the normalized growth (S. cerevisiae deletion strains, locus YPR167C, strain met16, stronger effect = lower value) was 0.979 (inactive), the normalized growth (S. cerevisiae deletion strains, strain wtn01, stronger effect = lower value) was 0.937 (inactive) and the normalized growth (S. cerevisiae strains, strain wild type, stronger effect = lower value) was 0.996 (inactive).
